Compounds with a hit are over-represented: about 3.2% of the library has one in this group of screens.
USP2a inhib: USP2a (human) protease inhibition; USP2a enzymatic assay, qHTS inhibition; actives 0.1% (n = 60,000); O75604; Potency, µM (highest dose often 38.3 µM), for the others: at the top dose activity change, negative = inhibition, most hits filed as inhibitors; further: nearly all actives have a fitted effect of over 60% in size
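Inhibition is measured in a cell-free coupled assay with 20 nM USP2 core, 20 nM Ub-PLA2 and 20 uM NBD C6-HPC, 2.5 h incubation. Activity normalized to NEM control.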
Hsp90 Hop PPI: changes Hsp90-Hop TPR2A binding signal, up or down; Potency, µM (series often up to 57 µM), inactives show at the top dose activity change, negative = inhibition; AlphaScreen TPR2A-His6 binding biotin-Hsp90 C-terminal peptide; actives 0.44% (n = 71,000); AID 595; active means well fitted curve in either direction with a large enough effect; inconclusive means small, poorly fitted or top-dose-only effect, or another doubt; further: on the % scale 0 is the no-effect control and ±100 the full control effect
Tau filament bind: tau filament binding; P10636; recombinant tau filaments, thioflavin S fluorescence, 15 h; filaments grown with octadecylsulfate alongside compound; Potency, µM (doses to about 57.1 µM), without a hit: at the top dose activity change, negative = inhibition; actives 2% (n = 71,000); AID 596;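 further: on the % scale 0 is the no-effect control and ±100 the full control effect; actives lower thioflavin S fluorescence by blocking filaments or displacing dye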
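His-tagged recombinant human tau (exons 2, 3, 10; 1 uM final) fibrillized with 30 uM sodium octadecylsulfate, 15 h at 37 C, in pH 7.4 HEPES buffer with 10 uM thioflavine S and 5 mM DTT. Reduced ThS fluorescence (450/510 nm) marks activity.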
15-hLO inh: inhibitors of human 15-lipoxygenase (ALOX15); actives 1.4% (n = 74,000); AID 887; Potency, µM (titrated, usually from 57.1 µM), without a hit: at the top dose activity change, negative = inhibition, actives largely listed as inhibitors; purified 15hLO-1, xylenol orange hydroperoxide absorbance; further: on the % scale 0 is the no-effect control and ±100 the full control effect; nearly all actives have a fitted effect of over 55% in size
Target sequence (P16050 whole entry, looked up): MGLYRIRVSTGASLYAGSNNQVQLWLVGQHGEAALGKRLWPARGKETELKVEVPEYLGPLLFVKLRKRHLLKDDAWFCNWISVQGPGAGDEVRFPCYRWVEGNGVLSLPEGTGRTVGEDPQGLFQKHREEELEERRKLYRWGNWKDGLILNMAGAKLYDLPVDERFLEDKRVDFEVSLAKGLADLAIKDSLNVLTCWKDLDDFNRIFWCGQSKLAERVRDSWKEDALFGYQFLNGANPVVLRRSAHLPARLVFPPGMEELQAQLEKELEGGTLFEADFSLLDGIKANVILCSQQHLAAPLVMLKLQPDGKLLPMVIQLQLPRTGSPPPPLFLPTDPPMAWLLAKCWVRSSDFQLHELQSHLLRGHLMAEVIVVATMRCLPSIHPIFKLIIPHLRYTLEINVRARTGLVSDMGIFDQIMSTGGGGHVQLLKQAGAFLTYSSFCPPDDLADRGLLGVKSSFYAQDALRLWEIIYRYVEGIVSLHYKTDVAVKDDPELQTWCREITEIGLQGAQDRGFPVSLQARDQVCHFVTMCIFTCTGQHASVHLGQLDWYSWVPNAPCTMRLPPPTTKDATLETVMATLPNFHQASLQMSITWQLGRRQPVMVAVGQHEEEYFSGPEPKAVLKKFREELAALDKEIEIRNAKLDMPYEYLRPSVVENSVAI
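Quantitative HTS in 25 mM Hepes pH 7.5 containing 0.01% Triton X-100: human 15hLO-1 at 40 nM, arachidonic acid at 50 uM, 6 min turnover. Product quantified via ferrous oxidation/xylenol orange, 573:405 nm absorbance ratio.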
The depositor's hits bear a star; ? = inconclusive; nt = no result shown; ! = a repeat was not active; [ ] = dose if it differs, or a comment. Unless noted, the call rests on the fitted dose curve; in most records, active means well fitted curve in the direction sought with a large enough effect; inconclusive means small, poorly fitted or top-dose-only effect, or another doubt; inactive means no such curve, though single readings can be large; an effect the other way counts as inactive or inconclusive. Potency means the concentration at half of the fitted maximal effect.

SMILES | USP2a inhib | Hsp90 Hop PPI | Tau filament bind | 15-hLO inh
CCOc1ccc(NC(=O)Nc2ccc3nccnc3c2)cc1 | 17% | -5% | 25µM* | -11%
Cc1ccc2cc(CN(Cc3ccc4c(c3)OCO4)Cc3nnnn3Cc3ccco3)c(=O)[nH]c2c1C | 265% | -9% | 41% | 25µM*
COc1cccc(Cn2c(=O)cnc3cnc(OCc4ccccc4)nc32)c1 | 10% | -1% | ? | -11%
Cc1nc(NCc2ccccc2)c2nc(-c3ccccc3)n(CCCN(C)C)c2n1 | nt | -2% | 46% | 3%
CCOC(=O)c1ccc(N2CSC3=C(C#N)C(c4cccs4)CC(=O)N3C2)cc1 (configuration not stated) | nt | -3%[2.3 µM] | 4% | 13µM*
CCCc1ncc(C(=O)c2ccc(OC)cc2)n1C | -1% | 1% | 0% | 10µM*
O=C(c1ccccc1)c1cc(F)c(N2CCOCC2)cc1Cl | nt | nt | nt | -2%
c1ccc(-c2ccccn2)nc1 | -1% | 13µM* | -5% | 9%
COc1ncc2nc(-c3cc(F)cc(F)c3)c(=O)n(CCc3ccccc3)c2n1 | 24% | 7% | ? | -15%
COc1ccc2c(c1)N(CC[C@H]1CCCCN1C)c1ccccc1S2 | nt | -8%[11 µM] | 2.5µM* | 7%[11.4 µM]
C=CCSC1=NC(N)=C(C#N)C2(CCCCC2)C1C(N)=O (configuration not stated) | 4% | -1% | -16% | 10%
O=C(O)c1cc(NCc2ccccc2C(F)(F)F)ccc1N1CCOCC1 | 9% | 0% | -3% | 16%
CCCCOc1ccc(N2C(=O)CC(N(O)c3ccccc3)C2=O)cc1 (configuration not stated) | 3% | -5% | -18% | -2%
O=C(O[C@@H]1Cc2c(O)cc(O)cc2OC1c1ccc(O)c(O)c1)c1cc(O)c(O)c(O)c1 (some centres not stated) | ? | nt | nt | 6.3µM*
C[C@@H](CN1c2ccccc2Sc2ccccc21)N(C)C | 3%[17.1 µM] | 0%[26 µM] | 13µM*! | 16µM*!
C/C=C1/C(=O)C[C@H]2[C@@H]3CCC4=CC(=O)CC[C@]4(C)[C@H]3CC[C@]12C | nt | -1% | 91% | -10%
O=C(C1CC(c2ccccc2O)=NO1)N1CCCC1 (configuration not stated) | 5% | ? | 41% | 20µM*
COc1ccc2[nH]cc(CCNc3ccnc(-c4cccc(C#N)c4)n3)c2c1 | ? | -17% | -22% | 8%
CCOc1ccc(S(=O)(=O)N2CCc3ccccc3C2)cc1 | -16% | 19% | 2% | -10%
Cc1noc(C)c1-c1nc(Nc2ccncc2)c2ccccc2n1 | -3% | -10% | 10% | ?
Cc1ccc(-c2cc(-c3ccc(C)o3)nc(N)c2C#N)cc1 | -2% | -1% | 11% | 0%
CNc1cc(OC)c(C(=O)N[C@@H]2CCN(Cc3ccccc3)[C@H]2C)cc1Cl | nt | -3% | 74% | -1%[25.6 µM]
c1coc(-c2nc3ccccc3nc2-c2ccco2)c1 | 20% | -8% | 13µM* | 25µM*
COCC(=O)Nc1ccc(Nc2ccccc2)cc1 | 23% | -23% | 7.9µM* | -8%
Oc1cc2c(cc1O)C1c3ccc(O)c(O)c3OCC1(O)C2 (configuration not stated) | 0% | nt | nt | 5µM*
SMILES | USP2a inhib | Hsp90 Hop PPI | Tau filament bind | 15-hLO inh
CCC(C)[C@@H](C(=O)Nc1ccc2c(c1)OCO2)N1Cc2ccccc2C1=O (some centres not stated) | nt | -4%[2.3 µM] | 25µM* | -15%
c1cncc(CNc2cc(-c3ccoc3)ncn2)c1 | 102% | ? | 105% | 25µM*
COc1ccc(-c2oc3ccc(C)cc3c(=O)c2O)cc1OC | nt | -5% | 28% | 6%[25.6 µM]
COc1ccc(-n2c(N)c(C(=O)NCC3CCCO3)c3nc4ccccc4nc32)c(OC)c1 (configuration not stated) | 40% | ? | 25µM* | ?
COCC1C2CC[C@H]3C(OCc4ccc(OC)cc4)OC[C@]4(C)[C@H]3C2=C(CN4C(=O)OC(C)(C)C)[C@H](C)C1COC (some centres not stated) | nt | ? | 147% | nt
N=C1C=CC=C2C1=NC1(CCCCC1)N2O | 16% | ? | 16µM* | -13%
COc1ccccc1Cn1c(-c2ccco2)nc2nc3ccccc3nc21 | 39% | -1% | 16µM* | -2%
O=C(Cc1coc2cc3c(cc12)CCC3)OCc1cc(=O)n2c(n1)sc1ccccc12 | 25% | -10% | 71% | 20µM*
CCOC(=O)C1CCCN(C(=O)c2cnn3c(C(F)F)cc(-c4ccc(C)cc4)nc23)C1 (configuration not stated) | 23% | 11% | ? | -5%
CC1CCCCN1c1nc(-c2ccncc2)nc2ccccc12 (configuration not stated) | 10µM* | 5% | 20% | ?
COc1ccc(CNc2ccnc(-c3ccoc3)n2)c(OC)c1 | 162% | -16% | -17% | -23%
COc1ccccc1N1CCN(c2nc3ccccc3nc2C(C#N)C(=O)OC(C)C)CC1 (configuration not stated) | 24% | ? | 7.9µM* | -8%
Brc1cc(Oc2cc(Br)c(Br)c(Br)c2Br)c(Br)c(Br)c1Br | nt | -11% | 15% | 1%
COc1ccc(Oc2ncc3nc(C)c(=O)n(C[C@H]4CCCO4)c3n2)cc1 | 20% | -5% | -10% | 4%
CCOC(=O)C1CCN(C(=O)Nc2ccc3nc(-c4ccco4)c(-c4ccco4)nc3c2)CC1 | -23% | -28% | 0.79µM* | 5µM*
CCCn1c(C)nc2c(N(C)CCN(C)C)nc(C)nc21 | nt | -3% | 4% | -29%
c1ccc2c(CC3=NCCN3)cccc2c1 | 6% | 0%[26 µM] | 6%[25.6 µM] | -16%
O=c1c(CCc2ccccc2)nc2cnc(Oc3cccc(Cl)c3)nc2n1C[C@H]1CCCO1 | 0% | 29% | -8% | -6%
Cc1cc(OC2CCCCC2)nc(-c2ccccc2O)n1 | -5%[7.66 µM] | 3.2µM* | 18%[11.4 µM] | -5%[11.4 µM]
CC(CN1c2ccccc2Sc2ccccc21)N(C)C (configuration not stated) | 4% | nt | nt | -19%
O=C(NCCN1CCOCC1)NC1(C(F)(F)F)Oc2ccc(Cl)cc2O1 (configuration not stated) | 6% | 1% | 0% | 3.2µM*
CNc1nc2c(c(=O)n(C)c(=O)n2C)n1Cc1ccccc1 | -3% | -9% | 4% | 3%
COc1cccc2c1C(=O)c1c(O)c3c(c(O)c1C2=O)C[C@](O)(C(C)=O)C[C@H]3O[C@@H]1C[C@H](N)[C@H](O)[C@H](C)O1 | 49%[17.1 µM] | ? | 1.6µM* | 7%[25.6 µM]
COc1ccc2[nH]c(=O)c(CN(Cc3ccccc3OC)Cc3nnnn3CC3CCCO3)cc2c1 (configuration not stated) | 197% | -3% | 96% | 20µM*
CCCCCC[C@@H]([C@@H](C)O)n1cnc2c(N)ncnc21 | nt | 1% | ? | 13µM*
SMILES | USP2a inhib | Hsp90 Hop PPI | Tau filament bind | 15-hLO inh
COc1cccc(Cn2c(=O)c(-c3cc(F)cc(F)c3)nc3cncnc32)c1 | 170% | -15% | 13µM* | 3%
Cc1cnc(CNc2ncncc2-c2ccccc2C(F)(F)F)cn1 | -15% | -9% | -7% | ?
O=C1C(=C2CCCCC2)SC(=S)N1Cc1ccco1 | 49%[7.66 µM] | -2%[11 µM] | -24%[11.4 µM] | 4µM*
Cc1noc(C)c1COC(=O)CCOc1ccccc1 | 6% | 7% | 19% | 11%
Cn1cccc1C(=O)OCC(=O)Nc1cc(C(C)(C)C)nn1-c1ccccc1 | 11% | ? | -10% | -3%
N#CC(=C(/N)Sc1ccccc1N)/C(C#N)=C(/N)Sc1ccccc1N | 6% | -22% | ? | 13µM*!
CC(C)NC(=O)c1cc(-c2ccco2)on1 | 3% | -1% | -7% | 2%
c1csc(CNc2ccnc(-c3ccoc3)n2)c1 | 152% | ? | -5% | 20µM*
